# Tested on: Rhizobium 1 (Rhizobium herbae)
# Assay: relative growth (AUC of 72 h growth curve relative to DMSO control, dAUC) (ratio); higher = more growth (less inhibition), active = hit call of the paper
# Details: 20 µM;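 active = growth AUC significantly below the DMSO wells by Dunnett test; inactive = the rest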
# Method in brief: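 Growth was followed as A600, read hourly for 72 h on a plate reader after brief shaking. Isolates from Icelandic stream sediments and Silwood Park soil, and whole sediment communities, were first grown to carrying capacity in Luria–Bertani medium and then diluted 1:100 into 96-well plates with each chemical at 20 µM (1% DMSO). Relative growth (dAUC) is the spline-integrated area under the curve scaled to the mean of the DMSO controls, and the values are averages of three biological replicates.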
row,SMILES,relative growth
1,Nc1c([N+](=O)[O-])ccc(Oc2ccccc2)c1Cl,0.888 (inactive)
2,C/C(=N\C#N)N(C)Cc1ccc(Cl)nc1,1.11 (inactive)
3,CCC(C)(C)C(=O)OC1=C(c2ccc(Cl)cc2Cl)C(=O)OC12CCCCC2,0.97 (inactive)
4,CC1(C)CON(Cc2ccccc2Cl)C1=O,0.983 (inactive)
5,CC[C@H](C)[C@H]1O[C@]2(C=C[C@@H]1C)C[C@@H]1C[C@@H](C/C=C(\C)[C@@H](O[C@H]3C[C@H](OC)[C@@H](O[C@H]4C[C@H](OC)[C@@H](O)[C@H](C)O4)[C@H](C)O3)[C@@H](C)/C=C/C=C3\CO[C@@H]4[C@H](O)C(C)=C[C@@H](C(=O)O1)[C@]34O)O2.CO[C@H]1C[C@H](O[C@H]2[C@H](C)O[C@@H](O[C@@H]3/C(C)=C/C[C@@H]4C[C@@H](C[C@]5(C=C[C@H](C)[C@@H](C(C)C)O5)O4)OC(=O)[C@@H]4C=C(C)[C@@H](O)[C@H]5OC/C(=C\C=C\[C@@H]3C)[C@]54O)C[C@@H]2OC)O[C@@H](C)[C@@H]1O,0.807 (inactive)
6,CCC(CC)Nc1c([N+](=O)[O-])cc(C)c(C)c1[N+](=O)[O-],0.957 (inactive)
7,Cc1c(COC(=O)[C@@H]2[C@H](/C=C(\Cl)C(F)(F)F)C2(C)C)cccc1-c1ccccc1 (racemic),0.893 (inactive)
8,CS(=O)(=O)c1ccc(C(=O)C2C(=O)CCCC2=O)c([N+](=O)[O-])c1,1.15 (inactive)
9,N#Cc1cc(Br)c(O)c(Br)c1,0.751 (inactive)
10,CNC(=O)CSP(=S)(OC)OC,1.05 (inactive)
11,COP(=S)(OC)SCN1C(=O)c2ccccc2C1=O,0.943 (inactive)
12,OC(Cn1cncn1)(c1ccc(F)cc1)c1ccccc1F (configuration not stated),0.971 (inactive)
13,CN1COCN(Cc2cnc(Cl)s2)/C1=N\[N+](=O)[O-],1.01 (inactive)
14,N#CC(CCc1ccc(Cl)cc1)(Cn1cncn1)c1ccccc1 (configuration not stated),0.947 (inactive)
15,CCSC(C)CC1CC(=O)C(/C(CC)=N/OC/C=C/Cl)=C(O)C1 (mixture of isomers),0.924 (inactive)
16,CCCCc1c(C)nc(NCC)nc1OS(=O)(=O)N(C)C,1.05 (inactive)
17,CCCN(CCC)C(=O)SCc1ccccc1,1.05 (inactive)
18,O=C(O)COc1ccc(Cl)cc1Cl,1.03 (inactive)
19,O=C1C2(Cl)C3(Cl)C4(Cl)C(Cl)(Cl)C5(Cl)C3(Cl)C1(Cl)C5(Cl)C24Cl (configuration not stated),0.292 (active)

row,SMILES,relative growth
1,Nc1c(Cl)c(F)nc(OCC(=O)O)c1Cl,0.958 (inactive)
2,Cc1cccc2sc3nncn3c12,0.846 (inactive)
3,O=C(O)CNCP(=O)(O)O,1.03 (inactive)
4,CCNC(=O)NC(=O)/C(C#N)=N/OC,1.06 (inactive)
5,Cc1cc(C2CC2)nc(Nc2ccccc2)n1,1.06 (inactive)
6,COP(=O)(NC(C)=O)SC (configuration not stated),0.999 (inactive)
7,Cc1nnc(-c2ccccc2)c(=O)n1N,1.07 (inactive)
8,Clc1ccc(C(c2ccc(Cl)cc2)C(Cl)(Cl)Cl)cc1,1.07 (inactive)
9,O=C(Nc1ccc(F)cc1F)c1cccnc1Oc1cccc(C(F)(F)F)c1,0.66 (inactive)
10,N#Cc1sc2c(=O)c3ccccc3c(=O)c=2sc1C#N,1 (inactive)
11,CC[C@H](C)C1O[C@]2(C=C[C@@H]1C)C[C@@H]1C[C@@H](C/C=C(\C)[C@@H](O[C@H]3C[C@H](OC)[C@@H](O[C@H]4C[C@H](OC)[C@H](NC)[C@H](C)O4)[C@H](C)O3)[C@@H](C)/C=C/C=C3\CO[C@@H]4[C@H](O)C(C)=C[C@@H](C(=O)O1)[C@]34O)O2 (some centres not stated),0.8 (inactive)
12,CNC(=O)Oc1cccc2ccccc12,0.906 (inactive)
13,COP(N)(=O)SC (configuration not stated),0.973 (inactive)
14,COC(=O)NC(=S)Nc1ccccc1NC(=S)NC(=O)OC,0.959 (inactive)
15,COP(=O)(OC)OC=C(Cl)Cl,1.01 (inactive)
16,CC(C)N(C(=O)COc1nnc(C(F)(F)F)s1)c1ccc(F)cc1,1.02 (inactive)
17,CCc1cc(C)cc(CC)c1-c1c(OC(=O)C(C)(C)C)n2n(c1=O)CCOCC2,0.907 (inactive)
18,CNC(=O)ON=C(C)SC,1.06 (inactive)

# From the supplement of paper PMC12067926
